According to PubChem BioAssay (NCI):
The panel holds about 83,000 compounds, 20% with a hit somewhere; the sample as a whole holds those more often.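 96-well plates, one dose, 48 hours. Percent growth reported; active if below 10.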 Calls of active or inactive are those of the source.

Assays:
Test in all cases: NCI-60 one-dose screen, 48 h (100 = growth as untreated, 0 = no growth, -100 = all killed)
NCI-H226 lung = settings: 10 µM unless noted
HOP-62 NSCLC = settings: 10 µM unless noted
HOP-92 NSCLC = settings: 10 µM unless noted
NCI-H522 lung = settings: 10 µM unless noted
COLO 205 colon = settings: 10 µM
HT29 colon = settings: 10 µM unless noted
SNB-19 CNS = settings: 10 µM unless noted
PC-3 prostate = settings: 10 µM unless noted
EKVX NSCLC = settings: 10 µM unless noted
TK-10 renal = settings: 10 µM unless noted
CAKI-1 renal = settings: 10 µM unless noted
CCRF-CEM leukemia = settings: 10 µM unless noted
OVCAR-8 ovarian = settings: 10 µM unless noted
OVCAR-4 ovarian = settings: 10 µM unless noted
SK-OV-3 ovarian = settings: 10 µM unless noted
HS 578T breast = settings: 10 µM unless noted
NCI-H322M lung = settings: 10 µM unless noted
A549/ATCC NSCLC = settings: 10 µM unless noted
A498 renal = settings: 10 µM unless noted

| SMILES | growth (NCI-H226 lung) | growth (HOP-62 NSCLC) | growth (HOP-92 NSCLC) | growth (NCI-H522 lung) | growth (COLO 205 colon) | growth (HT29 colon) | growth (SNB-19 CNS) | growth (PC-3 prostate) | growth (EKVX NSCLC) | growth (TK-10 renal) | growth (CAKI-1 renal) | growth (CCRF-CEM leukemia) | growth (OVCAR-8 ovarian) | growth (OVCAR-4 ovarian) | growth (SK-OV-3 ovarian) | growth (HS 578T breast) | growth (NCI-H322M lung) | growth (A549/ATCC NSCLC) | growth (A498 renal) |
| --- | --- | --- | --- | --- | --- | --- | --- | --- | --- | --- | --- | --- | --- | --- | --- | --- | --- | --- | --- |
| NCCc1cc(O)c(O)cc1O | 99.1% (inactive) | 105% (inactive) | 85.4% (inactive) | -11.5% (active) | 106% (inactive) | 98.8% (inactive) | 100% (inactive) | 82.3% (inactive) | 102% (inactive) | 95.3% (inactive) | 100% (inactive) | 65.7% (inactive) | 97.8% (inactive) | 99.5% (inactive) | 99% (inactive) | 120% (inactive) |  |  |  |
| CCCCCCCC(=O)OCC/C=C/C1OC1C1OC(=O)/C=C\C=C\c2nc(oc2C)/C=C(/C)CCC2OC2C1OC(=O)NC(C)=O (stereo not drawn) |  | -11.6% (active) |  | -80.3% (active) | -90.3% (active) | 4.62% (active) | -56.8% (active) |  | -5.8% (active) | 1.86% (active) | -6.91% (active) |  | -79.1% (active) | 8.12% (active) | -38.5% (active) | -1.2% (active) | 15.6% (inactive) | 5.19% (active) | -82.5% (active) |
| Oc1c(Br)cc(Br)cc1Br.[Cu+2] |  | 121% (inactive) |  | 88.7% (inactive) | 108% (inactive) | 104% (inactive) |  | 103% (inactive) |  | 117% (inactive) | 104% (inactive) | 101% (inactive) |  | 87.4% (inactive) | 94.3% (inactive) | 109% (inactive) | 88.3% (inactive) | 98% (inactive) | 106% (inactive) |
| CCOc1c(Cl)cc(CNC(C)C(O)c2ccccc2)cc1OC (stereo not drawn) |  | 73.3% (inactive) | 27% (inactive) | 69.1% (inactive) | 95% (inactive) | 53.1% (inactive) | 91.6% (inactive) | 57.2% (inactive) |  | 90.5% (inactive) | 87.9% (inactive) | 77.7% (inactive) | 56.5% (inactive) |  | 86.3% (inactive) |  | 92% (inactive) | 29.3% (inactive) | 32.9% (inactive) |
| CC12CC[C@H](O)C=C1/C(=N/O)CC1C2CCC2(C)C1CC[C@@H]2O (stereo partly drawn) | 97.1% (inactive) | 96.4% (inactive) |  | 90.1% (inactive) | 115% (inactive) | 98% (inactive) | 104% (inactive) |  | 89.6% (inactive) | 102% (inactive) | 84% (inactive) |  | 107% (inactive) |  | 95% (inactive) |  |  | 103% (inactive) |  |
| Cc1cccc(N=C2c3cc([N+](=O)[O-])ccc3-c3c2cc([N+](=O)[O-])cc3[N+](=O)[O-])c1 | 80.1% (inactive) | 61.7% (inactive) |  |  | 98.5% (inactive) |  | 82.5% (inactive) | 16.8% (inactive) | 75.4% (inactive) |  |  | 21.4% (inactive) |  |  | 119% (inactive) | 101% (inactive) |  | 72.1% (inactive) | 74.5% (inactive) |
| Cc1cc(CCl)c(C)cc1CCl |  | 15.3% (inactive) | 79.3% (inactive) | 55.5% (inactive) |  |  | 51% (inactive) | 66.9% (inactive) | 106% (inactive) | 37.3% (inactive) | 5.81% (active) | 19.7% (inactive) |  | 83.4% (inactive) |  | 81.7% (inactive) | 15% (inactive) | 55% (inactive) |  |
| CC(C)OC(=S)[S-].[Au+].c1ccc([PH+](c2ccccc2)c2ccccc2)cc1 |  | 76% (inactive) | -23% (active) | -63.6% (active) |  | 55.7% (inactive) | 25.1% (inactive) |  | 82.9% (inactive) | -3.22% (active) |  | 10.9% (inactive) | 27.2% (inactive) | 38.9% (inactive) |  | 15.6% (inactive) | 99.4% (inactive) |  |  |
| CC(=O)Nc1ccc(Cc2ccc(NC(C)=O)cc2)cc1 |  | 94.1% (inactive) |  | 104% (inactive) |  | 104% (inactive) | 121% (inactive) | 71.4% (inactive) | 103% (inactive) | 106% (inactive) | 88.9% (inactive) | 101% (inactive) | 95.6% (inactive) | 99% (inactive) |  | 121% (inactive) | 108% (inactive) | 95% (inactive) |  |
| CCC(C)/C=C(C)/C=C/C(=O)c1c(O)c(-c2ccc(O)cc2)c[nH]c1=O (stereo not drawn) |  | 60.8% (inactive) |  | 34.1% (inactive) | 105% (inactive) | 14.3% (inactive) | 59% (inactive) | 45% (inactive) | 58% (inactive) | 27.3% (inactive) | -16.5% (active) | 16.2% (inactive) | 51.2% (inactive) |  | 74.3% (inactive) | 52.7% (inactive) | 59.3% (inactive) | 63.1% (inactive) | 47.6% (inactive) |
| CCCCOC(=O)c1ccccc1C(=O)O.CCCCOC(=O)c1ccccc1C(=O)O.[Cu+2] |  | 127% (inactive) |  | 95% (inactive) | 101% (inactive) |  | 131% (inactive) | 111% (inactive) |  | 107% (inactive) | 113% (inactive) | 108% (inactive) | 108% (inactive) | 101% (inactive) | 93.4% (inactive) |  | 104% (inactive) | 103% (inactive) | 105% (inactive) |
| COc1cc(CNCCc2ccc(Cl)cc2)cc(OC)c1O |  | 83.3% (inactive) | 60.6% (inactive) | 16.1% (inactive) | 77.5% (inactive) |  | 75.6% (inactive) | 52.9% (inactive) |  | 79.6% (inactive) | 58.4% (inactive) | 46.9% (inactive) | 66.3% (inactive) | 69% (inactive) | 82.7% (inactive) | 62.6% (inactive) | 78.9% (inactive) | 89.8% (inactive) | 66.3% (inactive) |
| COc1ccc(CN2CCN(Cc3ccccc3)CC2)c(O)c1 |  | 93.4% (inactive) |  | 71.9% (inactive) | 95.5% (inactive) | 87.7% (inactive) | 104% (inactive) | 86.2% (inactive) |  | 100% (inactive) | 92.4% (inactive) | 87.1% (inactive) | 98.2% (inactive) |  |  | 102% (inactive) | 92.3% (inactive) | 97.4% (inactive) | 95.5% (inactive) |
| CC(=O)O[C@H]1CCC2C3CCC4=C/C(=N/O)CCC4(C)C3CCC21C (stereo partly drawn) | 98.1% (inactive) | 93.4% (inactive) |  | 83.2% (inactive) | 107% (inactive) |  | 90.7% (inactive) | 93.6% (inactive) | 88.5% (inactive) | 103% (inactive) | 80.5% (inactive) |  |  |  | 104% (inactive) |  |  | 99.7% (inactive) | 53.1% (inactive) |
| COc1ccc(NP2(=O)OCC(C)(N)CO2)cc1 (stereo not drawn) | 105% (inactive) |  | 94.8% (inactive) | 92.5% (inactive) | 109% (inactive) | 98.7% (inactive) | 105% (inactive) |  | 120% (inactive) |  |  | 88.9% (inactive) |  | 110% (inactive) | 103% (inactive) | 109% (inactive) |  | 93.6% (inactive) |  |
| CCC[CH2][Sn]([CH2]CCC)([CH2]CCC)[O]C(=O)c1ccc(Cl)cc1Cl |  | -82.2% (active) |  | -73.3% (active) | -68.8% (active) |  | -86.3% (active) | -76.8% (active) | -65% (active) | -90.5% (active) |  |  | -63.6% (active) | -67.7% (active) |  | -38.3% (active) | -86.5% (active) | -79.9% (active) | -85.3% (active) |
| OC1CCCCC1N1CCC(c2ccccc2)CC1 (stereo not drawn) | 114% (inactive) |  |  |  |  |  | 117% (inactive) | 91% (inactive) | 104% (inactive) |  | 96.5% (inactive) | 99.2% (inactive) |  | 109% (inactive) | 104% (inactive) | 108% (inactive) |  | 106% (inactive) | 89.4% (inactive) |
| O1[As]2O[As]3O[As]1O[As](O2)O3 |  | -41.6% (active) | -24.4% (active) | -63.4% (active) |  | -21.1% (active) | -2.55% (active) |  | 5.14% (active) |  | -20.2% (active) | 13.1% (inactive) | 4.6% (active) |  | 38% (inactive) |  | 38.2% (inactive) |  |  |
| NC(=O)C(Br)CBr (stereo not drawn) | -18.8% (active) | -40.8% (active) | -83.7% (active) | -81.7% (active) |  | -21.8% (active) | 80.1% (inactive) | 13.9% (inactive) | -73.1% (active) |  |  | -12.1% (active) | -24.1% (active) |  | 80% (inactive) | 51.1% (inactive) |  | 4.34% (active) | 103% (inactive) |
| COc1cc(NCCCCCN=C(N)N)c2ncccc2c1 |  | 45.7% (inactive) | 66.7% (inactive) | 9.47% (active) | 54.9% (inactive) | 62.9% (inactive) | 37.5% (inactive) | 23.4% (inactive) | 65.4% (inactive) |  | 104% (inactive) | 39.8% (inactive) | 32.6% (inactive) | -12.1% (active) | 94.9% (inactive) |  | 61.4% (inactive) | 90.7% (inactive) | 89.6% (inactive) |
| O=CN1N=C(c2ccc3c(c2)OCO3)CC1c1sc(N(CCCl)CCCl)nc1Cl (stereo not drawn) |  | 93% (inactive) |  | 74.7% (inactive) | 104% (inactive) | 97.9% (inactive) | 91% (inactive) | 88.2% (inactive) | 97.9% (inactive) | 95.3% (inactive) | 82.1% (inactive) | 92.1% (inactive) | 92.9% (inactive) | 100% (inactive) | 90% (inactive) | 79.8% (inactive) | 75.1% (inactive) | 83.9% (inactive) | 97.7% (inactive) |
| CN1CC2CCC(C1)C2=O |  | 84.4% (inactive) |  | 92.1% (inactive) | 106% (inactive) | 100% (inactive) |  | 92.9% (inactive) |  | 93% (inactive) | 91.7% (inactive) | 94.4% (inactive) | 104% (inactive) | 103% (inactive) | 91.8% (inactive) | 108% (inactive) | 88.4% (inactive) | 102% (inactive) | 110% (inactive) |
